# Values joined by “and” are separate entries in the source; they are usually repeats but may differ in a detail not shown here. Equal values may be shown once. Results filed as inconclusive are left out. Entries that show only a call come without a potency. Active and inactive are the calls of the source. Unless noted, calls follow the shape of the dose curve; as a rule, active = well fitted curve in the direction sought with a large enough effect; inconclusive = small, poorly fitted or top-dose-only effect, or another doubt; inactive = no such curve, though single readings can be large; an effect the other way counts as inactive or inconclusive.
# Key:
# [1] = molecular target: Cytochrome P450 3A4 (Homo sapiens) (UniProt P08684); assay: qHTS Assay for Activators of Cytochrome P450 3A4 (AID 885); also: nearly all actives have a fitted effect of over 65% in size
# Method in brief: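 Human CYP3A4 dealkylates Luciferin-PPXE to luciferin, which luciferase detection converts to light. Substrate was at its KM (25uM), buffer 200mM KPO4, reaction 60 min at RT.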
# [2] = Confirmation and Secondary Assay for Modulators of Hemoglobin Beta Chain Splicing at IVS2 654 locus (AID 910);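 also: HeLa cells stably carrying EGFP split by mutant beta-globin IVS2-654 intron; per-well total GFP intensity by laser scanning cytometry after 2-day treatment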
# Method in brief: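 Readout: per-well total peak green fluorescence (488 nm ex, 500–520 nm em) from objects 5–250 µm, reflecting correct splicing of an EGFP-654 reporter. Compounds were applied for 2 days at 37 °C to overnight-plated HeLa EGFP-654 cells; controls were DMSO and 500 nM IVS2-654 PNA.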
# [3] = Confirmation and Secondary Assay for Modulators of Hemoglobin Beta Chain Splicing at IVS2 705 locus (AID 930);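 also: HeLa cells stably expressing the EGFP-705 splicing reporter; GFP fluorescence per well restored by corrected splicing of the IVS2-705 intron in EGFP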
# Method in brief: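 First, HeLa EGFP-705 cells are seeded at 500/well in Optimem with 2% FCS and left overnight. Next, compound or DMSO is added for 2 days. Finally wells are laser-scanned and total peak GFP intensity scored.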
# [4] = qHTS Assay for Lipid Storage Modulators (AID 1519; calls by dose curve; also: potency is read from the fitted curve at half-maximal effect); conditions: Drosophila S3 cells, BODIPY lipid droplet/cell ratio, laser cytometry, cells loaded with oleic acid; for activity change, negative = inhibition: at 57.5 µM (top of the series)
# Method in brief: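 Cells seeded at 5,000 per well were treated with compounds over a concentration series and loaded with oleic acid (400 uM, as added). Lipid droplet fluorescence (488 nm excitation, 500-530 nm channel) was read by laser-scanning cytometry and normalized to 20 uM Triacsin C.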
# [5] = molecular target: Rap guanine nucleotide exchange factor 3 (Homo sapiens) (UniProt O95398); assay: Confirmatory qHTS for agonist of cAMP-regulated guanine nucleotide exchange factor 3 (EPAC1) (AID 1645881);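 also: EPAC1 catalysed release of BODIPY-GDP from Rap1B seen as fluorescence loss; nearly all actives have a fitted effect of over 75% in size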
# [6] = molecular target: Rap guanine nucleotide exchange factor 4 (Homo sapiens) (UniProt Q8WZA2); assay: Confirmatory qHTS for agonist of cAMP-regulated guanine nucleotide exchange factor 4 (EPAC2) (AID 1645884);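 also: nucleotide exchange releases bodipy-GDP from Rap1 and this lowers its fluorescence; nearly all actives have a fitted effect of over 65% in size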
# [7] = molecular target: Rap guanine nucleotide exchange factor 4 (Homo sapiens) (UniProt Q8WZA2); assay: Confirmatory qHTS for antagonist of cAMP-regulated guanine nucleotide exchange factor 4 (EPAC2) (AID 1645885); also: nearly all actives have a fitted effect of over 25% in size; also: potency is read from the fitted curve at half-maximal effect
# [8] = molecular target: Glucocorticoid receptor (Homo sapiens) (UniProt P04150); assay: GR-GFP Redistribution (AID 450;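 active = compounds whose dose series gives a full or clear partial fitted curve of increased nuclear translocation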; also: potency is read from the fitted curve at half-maximal effect); conditions: U2OS GR-GFP nuclear translocation, laser cytometry, 2 h
# [9] = molecular target: Glucocorticoid receptor (Homo sapiens) (UniProt P04150); assay: GR-EFC Redistribution (AID 451; calls by dose curve; also: potency is read from the fitted curve at half-maximal effect); conditions: CHO-K1 GR-EFC translocation, beta-gal luminescence, 2 h
# Method in brief: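 Translocation of GR-ED fusion to nuclear EA restores b-gal, read by luminescence after 1 h room-temperature detection. Engineered CHO-K1 biosensor cells, 1,000/well, exposed 2 h at 37 C to titrations up to 46 uM final.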
# [10] = molecular target: Ubiquitin carboxyl-terminal hydrolase 1 (Homo sapiens) (UniProt O94782); assay: Inhibitors of USP1/UAF1: Pilot qHTS (AID 504865); also: nearly all actives have a fitted effect of over 35% in size; also: potency is read from the fitted curve at half-maximal effect;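 as to activity change, negative = inhibition: rhodamine fluorescence freed from ubiquitin-rhodamine substrate followed over time; top concentration of the series differs between compounds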
# Method in brief: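 In 50mM HEPES pH 7.8 containing 0.5mM EDTA, 1mM TCEP, 0.1 mg/ml BSA and 0.01% Tween-20, 1nM USP1/UAF1 is exposed to compound for 15 min, then Ub-Rho (150nM final) is added and fluorescence is read over time.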
# [11] = molecular target: DNA dC->dU-editing enzyme APOBEC-3G (Homo sapiens) (UniProt Q9HC16); assay: qHTS for inhibitors of Vif-A3G interactions: Validation (AID 588379)
# Method in brief: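 Yellow fluorescence (Ex 488, Em 500-530) of Vif-coexpressing HeLa A3G-eYFP cells, scanned by Acumen cytometer, reports blocked A3G degradation. Cells plated at 700/well overnight at 37 deg C before compound addition, then a further overnight compound incubation at 37 deg C.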
# [12] = molecular target: Rap guanine nucleotide exchange factor 3 (Homo sapiens) (UniProt O95398); assay: Confirmatory qHTS for antagonist of cAMP-regulated guanine nucleotide exchange factor 3 (EPAC1) (AID 1645880); also: nearly all actives have a fitted effect of over 55% in size; also: potency is read from the fitted curve at half-maximal effect
# Method in brief: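 Released BODIPY-GDP fluoresces less than Rap1-bound BODIPY-GDP; the signal is followed at 480/540 nm at 5-min intervals over 30 min, after 5 min at room temperature. Reactions contain 100 nM EPAC1, 250 nM RAP1B-BODIPY-GDP and 50 uM GDP; results are normalized to ATA and DMSO.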
# [13] = molecular target: Cytochrome P450 3A4 (Homo sapiens) (UniProt P08684); assay: qHTS Assay for Inhibitors and Substrates of Cytochrome P450 3A4 (AID 884); also: potency is read from the fitted curve at half-maximal effect; nearly all actives have a fitted effect of over 50% in size
# Method in brief: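 Luminescent readout of luciferin produced by CYP3A4 (20 nM) dealkylation of Luciferin-PPXE, 25 uM (its KM). NADPH-driven reaction ran 60 min at RT after 10 min compound preincubation; data scaled to 57 uM ketoconazole as 100% inhibition.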
# [14] = molecular target: Lysosomal acid glucosylceramidase (Homo sapiens) (UniProt P04062); assay: Glucocerebrosidase-p2 (AID 348; in the data active = potency below about 10 µM; also: potency is read from the fitted curve at half-maximal effect); conditions: purified GBA, blue fluorogenic substrate, 40 min
# Method in brief: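 Normal human glucocerebrosidase (0.2 nM) with blue fluorogenic substrate (80 uM final) in citrate/phosphate pH 5.9 with 10mM sodium taurocholate, 0.01% tween-20; 40 min RT, NaOH/glycine stop; fluorescence Ex 365/Em 440; AC50 from a titration from 0.6 nM upwards.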
# [15] = AP1 Signaling Pathway (AID 357; active = well fitted curve in either direction with a large enough effect, not every such curve was filed as active;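 also: ME-180 reporter cells stimulated with EGF at its EC50 level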); conditions: ME-180 AP-1-bla reporter, EGF-induced, beta-lactamase ratio, 5 h; at 7.69 µM (top of the series) unless noted
# Method in brief: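 First, ME-180 AP-1-bla cells were cultured overnight at 37 °C in low-serum Opti-MEM. Next, titrated compounds with EC50 EGF were incubated 5 hours. Finally, CCF4 was added for 2.5 hours and the 460/530 nm ratio recorded.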
# [16] = NFAT Signaling Pathway (AID 444; active = well fitted curve in either direction with a large enough effect, not every such curve was filed as active;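 also: carbachol stimulus at about its EC50 of 1 µM final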); conditions: Jurkat NFAT-bla M1, carbachol, beta-lactamase ratio, 5 h; at 7.69 µM (top of the series) unless noted
# Method in brief: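 Read-out: CCF4 FRET ratio (460 nm/530 nm) after 1 h RT dye loading, used for %activity and AC50 from titration series. Cells: Jurkat NFAT-β-lactamase/M1 line, treated with compound plus 1 uM carbachol for 5 h, 37 °C.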
# [17] = Stat Signaling Pathway (AID 446; active = well fitted curve in either direction with a large enough effect, not every such curve was filed as active;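 also: ME-180 cervical cancer cells given 40 pM IL-6 alongside compound; SIE-controlled beta-lactamase reporter measured as 460/530 nm FRET emission ratio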); conditions: ME-180 (cervical carcinoma) SIE beta-lactamase reporter, IL-6 stimulated, 5 h; at 7.69 µM (top of the series) unless noted
# Method in brief: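 Normalization used AC90 stimulation (300 pM IL-6) and AC90 inhibition (125 nM pan-JAK inhibitor at 40 pM IL-6). The underlying signal is SIE-driven beta-lactamase in ME-180 cells after 5 h IL-6 exposure with compound.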
# [18] = molecular target: Mitogen-activated protein kinase 10 (Mus musculus) (UniProt Q61831); assay: JNK3 AlphaScreen Assay (AID 530; active = well fitted curve in either direction with a large enough effect, not every such curve was filed as active;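 also: kinase came from lysate of stimulated human HepG2 cells; signal reports phosphorylation of biotinylated GST-cJun 1-79 at Ser73 with 10 µM ATP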)
# Method in brief: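 Kinase buffer: 20 mM Tris-HCl pH 7.6, 10 mM MgCl2, 1 mM DTT, 0.1 mM Na3VO4, 0.01% Tween-20; ATP 10 uM. Substrate biotin-GST-cJun(1-79), enzyme from activated HepG2 lysates. Detection by Ser73 phospho-antibody AlphaScreen.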
# [19] = molecular target: 3',5'-cyclic-AMP phosphodiesterase 4B (Homo sapiens) (UniProt Q07343); assay: qHTS Assay for Inhibitors of PDE-IV (AID 607; active = well fitted activation curve with a large enough effect in the main read-out, with a control signal flat, not every such curve was filed as active)
# Method in brief: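 HEK293 ACTOne cells with CNG channel (1000/well), endogenous PDE4; membrane potential dye, compounds up to 22.9 uM final. Fluorescence Ex 535/Em 590; RO 20-1724 (100 uM final) as reference.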
# [20] = measured here: cell count channel max response
# [21] = measured here: lipid channel max response
# Sequence of Rap guanine nucleotide exchange factor 4 (Homo sapiens) (Q8WZA2 whole entry, looked up): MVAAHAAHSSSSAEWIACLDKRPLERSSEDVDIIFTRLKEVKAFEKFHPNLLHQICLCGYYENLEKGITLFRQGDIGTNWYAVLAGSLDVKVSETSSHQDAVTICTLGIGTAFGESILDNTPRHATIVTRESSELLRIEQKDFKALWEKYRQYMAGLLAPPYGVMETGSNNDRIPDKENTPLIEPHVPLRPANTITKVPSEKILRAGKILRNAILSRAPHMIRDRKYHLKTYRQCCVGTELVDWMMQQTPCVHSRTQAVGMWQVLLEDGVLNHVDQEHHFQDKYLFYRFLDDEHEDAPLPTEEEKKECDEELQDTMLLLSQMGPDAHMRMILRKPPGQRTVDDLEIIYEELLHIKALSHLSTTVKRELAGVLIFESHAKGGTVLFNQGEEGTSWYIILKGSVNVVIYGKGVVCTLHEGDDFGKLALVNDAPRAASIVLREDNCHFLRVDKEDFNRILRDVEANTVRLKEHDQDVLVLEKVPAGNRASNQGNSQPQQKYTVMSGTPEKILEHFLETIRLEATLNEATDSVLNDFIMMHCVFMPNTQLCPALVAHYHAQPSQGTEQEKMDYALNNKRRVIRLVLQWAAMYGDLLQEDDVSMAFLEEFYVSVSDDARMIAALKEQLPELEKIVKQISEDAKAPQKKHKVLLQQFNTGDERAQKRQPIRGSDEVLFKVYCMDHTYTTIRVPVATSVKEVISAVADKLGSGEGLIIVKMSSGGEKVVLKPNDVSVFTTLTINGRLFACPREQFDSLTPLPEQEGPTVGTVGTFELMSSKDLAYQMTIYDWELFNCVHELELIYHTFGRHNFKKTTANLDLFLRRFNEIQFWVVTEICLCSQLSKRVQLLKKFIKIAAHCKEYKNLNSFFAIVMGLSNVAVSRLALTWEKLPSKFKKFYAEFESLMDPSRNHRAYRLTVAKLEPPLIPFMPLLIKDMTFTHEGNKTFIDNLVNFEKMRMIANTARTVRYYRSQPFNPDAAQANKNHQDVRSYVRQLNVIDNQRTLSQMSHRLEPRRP
# Sequence of Glucocorticoid receptor (Homo sapiens) (P04150 whole entry, looked up, the tested form may be a part): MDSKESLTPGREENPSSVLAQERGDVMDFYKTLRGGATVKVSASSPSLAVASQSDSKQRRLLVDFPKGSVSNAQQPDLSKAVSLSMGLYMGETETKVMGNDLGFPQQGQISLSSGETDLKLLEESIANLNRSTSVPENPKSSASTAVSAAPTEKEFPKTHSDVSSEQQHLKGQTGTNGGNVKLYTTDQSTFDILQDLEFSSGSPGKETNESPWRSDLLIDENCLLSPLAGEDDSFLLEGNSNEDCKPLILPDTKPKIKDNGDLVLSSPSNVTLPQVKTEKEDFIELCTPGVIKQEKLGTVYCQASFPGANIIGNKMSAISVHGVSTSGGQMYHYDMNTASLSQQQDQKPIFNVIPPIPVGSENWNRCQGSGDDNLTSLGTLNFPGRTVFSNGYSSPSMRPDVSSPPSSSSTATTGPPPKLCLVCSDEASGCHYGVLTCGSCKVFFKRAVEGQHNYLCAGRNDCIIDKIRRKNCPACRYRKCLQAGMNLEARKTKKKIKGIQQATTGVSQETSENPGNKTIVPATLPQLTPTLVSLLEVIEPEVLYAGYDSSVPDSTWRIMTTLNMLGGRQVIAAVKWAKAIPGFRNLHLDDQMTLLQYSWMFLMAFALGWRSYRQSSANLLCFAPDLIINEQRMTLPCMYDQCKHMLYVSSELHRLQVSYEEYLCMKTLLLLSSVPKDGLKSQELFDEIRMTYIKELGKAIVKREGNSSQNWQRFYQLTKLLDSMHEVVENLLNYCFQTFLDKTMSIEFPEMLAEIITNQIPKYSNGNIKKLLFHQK
# Sequence of Rap guanine nucleotide exchange factor 3 (Homo sapiens) (O95398 whole entry, looked up): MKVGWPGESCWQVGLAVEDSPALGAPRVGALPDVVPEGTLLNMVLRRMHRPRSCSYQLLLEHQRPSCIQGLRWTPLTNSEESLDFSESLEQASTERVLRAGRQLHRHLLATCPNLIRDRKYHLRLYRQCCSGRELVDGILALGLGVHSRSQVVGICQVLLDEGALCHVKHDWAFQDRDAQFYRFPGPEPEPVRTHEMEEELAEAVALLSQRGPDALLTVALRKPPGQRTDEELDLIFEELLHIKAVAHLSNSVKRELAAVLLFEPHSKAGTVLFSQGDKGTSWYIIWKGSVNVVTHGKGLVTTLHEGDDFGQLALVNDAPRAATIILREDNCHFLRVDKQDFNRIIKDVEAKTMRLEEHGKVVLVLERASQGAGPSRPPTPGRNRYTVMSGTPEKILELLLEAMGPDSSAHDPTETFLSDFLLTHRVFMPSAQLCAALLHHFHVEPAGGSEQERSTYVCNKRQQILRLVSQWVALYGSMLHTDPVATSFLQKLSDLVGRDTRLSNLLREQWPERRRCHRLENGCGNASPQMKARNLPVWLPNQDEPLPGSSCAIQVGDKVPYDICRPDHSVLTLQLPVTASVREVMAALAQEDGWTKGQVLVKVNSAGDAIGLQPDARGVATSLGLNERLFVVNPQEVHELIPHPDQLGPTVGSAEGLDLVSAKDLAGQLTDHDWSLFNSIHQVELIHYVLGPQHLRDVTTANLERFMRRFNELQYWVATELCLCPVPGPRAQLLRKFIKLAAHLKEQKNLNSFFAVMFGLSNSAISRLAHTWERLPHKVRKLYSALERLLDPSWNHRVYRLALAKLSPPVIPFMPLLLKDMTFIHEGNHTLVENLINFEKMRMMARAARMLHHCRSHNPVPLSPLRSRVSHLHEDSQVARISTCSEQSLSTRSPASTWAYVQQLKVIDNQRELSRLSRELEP
# Sequence of Cytochrome P450 3A4 (Homo sapiens) (P08684 whole entry, looked up): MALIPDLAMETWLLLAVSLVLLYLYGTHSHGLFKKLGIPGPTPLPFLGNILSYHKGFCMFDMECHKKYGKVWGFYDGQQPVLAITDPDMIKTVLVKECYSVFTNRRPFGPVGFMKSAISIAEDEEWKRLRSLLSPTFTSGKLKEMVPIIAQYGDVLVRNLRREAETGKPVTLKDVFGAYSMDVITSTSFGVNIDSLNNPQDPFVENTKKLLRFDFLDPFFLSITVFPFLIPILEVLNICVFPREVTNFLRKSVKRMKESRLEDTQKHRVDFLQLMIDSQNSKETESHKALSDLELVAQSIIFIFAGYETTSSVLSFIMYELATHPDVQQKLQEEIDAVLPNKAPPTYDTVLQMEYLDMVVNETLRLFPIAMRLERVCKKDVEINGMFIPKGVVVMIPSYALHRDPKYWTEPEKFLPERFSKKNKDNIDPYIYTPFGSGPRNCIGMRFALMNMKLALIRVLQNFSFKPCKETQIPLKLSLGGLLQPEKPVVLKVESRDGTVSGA
# Sequence of DNA dC->dU-editing enzyme APOBEC-3G (Homo sapiens) (Q9HC16 whole entry, looked up): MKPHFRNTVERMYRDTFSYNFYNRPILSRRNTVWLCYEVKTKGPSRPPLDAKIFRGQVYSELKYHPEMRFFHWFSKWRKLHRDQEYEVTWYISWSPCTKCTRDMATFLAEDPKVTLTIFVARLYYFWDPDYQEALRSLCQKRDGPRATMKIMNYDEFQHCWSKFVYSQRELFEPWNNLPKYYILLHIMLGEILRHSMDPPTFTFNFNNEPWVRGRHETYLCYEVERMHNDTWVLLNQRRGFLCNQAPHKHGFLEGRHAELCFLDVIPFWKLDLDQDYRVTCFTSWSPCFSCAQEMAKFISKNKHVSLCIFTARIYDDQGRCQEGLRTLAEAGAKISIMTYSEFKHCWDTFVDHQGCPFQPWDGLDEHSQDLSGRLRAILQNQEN
# Sequence of Ubiquitin carboxyl-terminal hydrolase 1 (Homo sapiens) (O94782 whole entry, looked up): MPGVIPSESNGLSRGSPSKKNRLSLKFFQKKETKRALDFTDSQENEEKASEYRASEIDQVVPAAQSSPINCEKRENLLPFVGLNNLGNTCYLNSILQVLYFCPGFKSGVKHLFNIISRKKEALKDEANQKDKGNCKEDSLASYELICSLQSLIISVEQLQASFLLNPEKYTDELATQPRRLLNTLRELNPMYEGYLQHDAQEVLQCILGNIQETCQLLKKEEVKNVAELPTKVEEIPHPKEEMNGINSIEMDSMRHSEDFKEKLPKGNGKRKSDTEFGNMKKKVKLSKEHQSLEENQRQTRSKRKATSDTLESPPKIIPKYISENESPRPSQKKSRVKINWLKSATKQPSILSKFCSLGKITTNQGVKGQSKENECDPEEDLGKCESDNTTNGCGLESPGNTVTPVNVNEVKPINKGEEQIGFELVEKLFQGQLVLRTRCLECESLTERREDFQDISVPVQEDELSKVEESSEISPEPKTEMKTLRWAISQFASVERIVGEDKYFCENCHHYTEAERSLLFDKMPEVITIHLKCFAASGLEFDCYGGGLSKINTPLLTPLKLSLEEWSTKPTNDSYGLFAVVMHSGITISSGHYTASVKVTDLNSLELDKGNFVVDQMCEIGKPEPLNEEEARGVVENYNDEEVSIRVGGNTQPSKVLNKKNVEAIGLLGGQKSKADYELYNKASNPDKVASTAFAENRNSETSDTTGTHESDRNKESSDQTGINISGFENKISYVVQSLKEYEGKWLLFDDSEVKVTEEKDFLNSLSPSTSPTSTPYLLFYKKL
# Sequence of Lysosomal acid glucosylceramidase (Homo sapiens) (P04062 whole entry, looked up): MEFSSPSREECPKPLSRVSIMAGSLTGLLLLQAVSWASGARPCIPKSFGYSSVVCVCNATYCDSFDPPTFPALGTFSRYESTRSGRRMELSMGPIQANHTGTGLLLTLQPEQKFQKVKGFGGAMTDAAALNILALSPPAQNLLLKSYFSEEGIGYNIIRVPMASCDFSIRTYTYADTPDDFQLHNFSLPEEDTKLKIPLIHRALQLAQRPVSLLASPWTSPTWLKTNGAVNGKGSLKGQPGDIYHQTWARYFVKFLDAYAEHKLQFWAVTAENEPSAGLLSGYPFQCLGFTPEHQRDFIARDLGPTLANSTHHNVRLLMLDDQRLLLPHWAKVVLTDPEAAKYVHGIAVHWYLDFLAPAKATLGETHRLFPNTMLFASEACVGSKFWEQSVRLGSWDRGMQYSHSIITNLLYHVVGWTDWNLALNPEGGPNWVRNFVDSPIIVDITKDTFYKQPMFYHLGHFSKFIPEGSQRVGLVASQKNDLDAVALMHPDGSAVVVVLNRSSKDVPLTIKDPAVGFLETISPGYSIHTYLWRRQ
structure (smiles),measurement,setting,value
COC(=O)c1c(C)c2c(c(C)c1O)OC(=O)c1c(C)c(Cl)c(O)c(Cl)c1O2,Potency,[1],inactive
same,Potency,[2],inactive
same,outcome,[3],inactive
same,"activity change, negative = inhibition",[4],9.5% (inactive)
same,max response,[4]; [20],-4.72%
same,max response,[4]; [21],1.33%
same,Potency,[5],inactive
same,Potency,[6],inactive
same,Potency,[7],2.48 µM (active) and 2.21 µM (active)
N#C/C(=C\c1ccc(O)c(O)c1)C(=O)NCCCCc1ccccc1,Potency,[8],> 46 µM (inactive)
same,Potency,[9],> 46 µM (inactive)
same,"activity change, negative = inhibition",[4],-2.23% (inactive)
same,max response,[4]; [20],21.1%
same,max response,[4]; [21],17.3%
same,Potency,[10],35.5 µM (active)
same,outcome,[11],inactive
same,Potency,[12],15.7 µM (active)
same,Potency,[5],inactive
same,Potency,[6],inactive
CC(=O)Oc1ccc2c(c1C(C)C)CCC1C(C)(C)CCC[C@@]21C (some centres undefined),Potency,[1],inactive
same,Potency,[2],inactive
same,outcome,[3],inactive
same,"activity change, negative = inhibition",[4],2.03% (inactive)
same,max response,[4]; [20],13.7%
same,max response,[4]; [21],20.3%
same,Potency,[5],inactive
same,Potency,[6],inactive
same,Potency,[7],inactive
COc1ccc2c(c1)[C@@]1(C)CCC[C@](C)(CO)C1CC2 (some centres undefined),Potency,[13],10 µM (active)
same,Potency,[1],inactive
same,"activity change, negative = inhibition",[4],8.34% (inactive)
same,max response,[4]; [20],17.7%
same,max response,[4]; [21],28.8%
same,outcome,[11],inactive
same,Potency,[5],inactive
same,Potency,[6],inactive
same,Potency,[7],39.3 µM (active)
COC(=O)c1c(OC)cc2c(c1C)Oc1c(Cl)c(OC(C)=O)c(Cl)c(C)c1C(=O)O2,Potency,[13],15.8 µM (active)
same,Potency,[1],inactive
same,Potency,[2],inactive
same,outcome,[3],inactive
same,"activity change, negative = inhibition",[4],5.48% (inactive)
same,max response,[4]; [20],2.97%
same,max response,[4]; [21],13%
same,Potency,[12],inactive
same,Potency,[5],inactive
same,Potency,[6],inactive
same,Potency,[7],11.1 µM (active)
O=c1c(O)c(-c2ccc(O)c(O)c2)oc2c(OC3OC(CO)C(O)C(O)C3O)c(O)cc(O)c12 (centres undefined),Potency,[1],inactive
same,Potency,[2],inactive
same,outcome,[3],inactive
same,"activity change, negative = inhibition",[4],0.918% (inactive)
same,max response,[4]; [20],-2.75%
same,max response,[4]; [21],7.27%
same,Potency,[10],inactive
same,Potency,[12],inactive
same,Potency,[5],inactive
same,Potency,[6],inactive
same,Potency,[7],inactive
CC(=O)OC1c2c(ccc3ccc(=O)oc23)OC(C)(C)C1OC(=O)CC(C)C (centres undefined),Potency,[13],20 µM (active)
same,Potency,[1],inactive
same,Potency,[2],inactive
same,outcome,[3],inactive
same,Potency,[4],25.1 µM (active)
same,max response,[4]; [20],-23.2%
same,max response,[4]; [21],-91.6%
same,Potency,[5],inactive
same,Potency,[6],inactive
same,Potency,[7],44.1 µM (active)
O=C(c1cccc(F)c1)N1CCC[C@@]2(CCN(C(c3ccccc3)c3ccccc3)C2)C1,Potency,[14],> 11.4 µM (inactive)
same,"activity change, negative = inhibition",[15],28.8% (inactive)
same,"activity change, negative = inhibition",[16],0.838% (inactive)
same,"activity, negative = inhibition",[17],12.6% (inactive)
same,Potency,[9],> 46 µM (inactive)
same,Potency,[18],inactive
same,Potency,[19],inactive
same,Potency,[13],3.98 µM (active)
same,Potency,[1],inactive
same,"activity change, negative = inhibition",[4],-11.6% (inactive)
same,max response,[4]; [20],5.27%
same,max response,[4]; [21],-12.6%
same,Potency,[5],inactive
same,Potency,[6],inactive
same,Potency,[7],inactive
